Assays:
Experiment in all cases: PBM binding z-score (relative to random genomic background probes); higher = stronger binding; sequences stand for … in GC…GCGATTGACAGCGTAGAATGAAGG
[1] = tested on: RARb homodimer (NR concentration 270 nM)
In short: (§1)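 Probes were double-stranded and carried 34-nt variable regions with direct-repeat seeds, single-nucleotide variants, half-site ablations and random human genomic background sequences, printed on custom Agilent 4×180K protein-binding microarrays. Arrays were incubated 1 h with ligand-free nuclear receptor dimers in PBS pH 7.4, 2% milk, 0.02% Triton X-100, 1 mM DTT, 0.2 mg/mL BSA and 0.4 mg/ml salmon testes DNA. Antibodies against each partner (one per run) detected binding, and scanned fluorescence was regression-normalized. Binding z-scores use the random background probes as reference.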

[2] = tested on: RARg:RXRa (NR concentration 270 nM, RXRa partner concentration 90 nM)
In short: as §1

[3] = tested on: RARg homodimer (NR concentration 270 nM)
In short: as §1

[4] = tested on: RXRa DBDmut IVT, anti-RXR (DBD mutation: RXRa K156A/R161A, NR concentration 90 nM)
In short: as §1

[5] = tested on: RXRa homodimer (NR concentration 180 nM)
In short: as §1

[6] = tested on: THRa:RXRa (NR concentration 90 nM, RXRa partner concentration 90 nM)
In short: as §1

[7] = tested on: THRa homodimer (NR concentration 90 nM)
In short: as §1

[8] = tested on: VDR:RXRa (NR concentration 270 nM, RXRa partner concentration 90 nM)
In short: as §1

[9] = tested on: VDR homodimer (NR concentration 270 nM)
In short: as §1

| Sequence | PBM binding z-score [1] | PBM binding z-score [2] | PBM binding z-score [3] | PBM binding z-score [4] | PBM binding z-score [5] | PBM binding z-score [6] | PBM binding z-score [7] | PBM binding z-score [8] | PBM binding z-score [9] |
| --- | --- | --- | --- | --- | --- | --- | --- | --- | --- |
| CCTTACGGGTTAAGGTTATAGCACGGGTGGTACG | 1.42 | 1.43 | 0.999 | -0.691 | 2.18 | 2.64 | 1.75 | 0.894 | 0.766 |
| CCGAGTAGGCTATGGGGCATTCAGGCAACGGTGA | -0.154 | -0.57 | -0.466 | -0.62 | -0.38 | -0.343 | -0.619 | -0.947 | -0.709 |
| CCTACTGGGCCAAAAAGGTCGTTGATGCCGATAA | 1.92 | 1.18 | 0.763 | 0.0571 | 1.38 | 1.26 | -0.297 | 2.79 | 1.13 |
| CGTCCAAGATCAAGGTCAGTGAAAGAGACTCGAA | 2.88 | 2.83 | 3.03 | 1.15 | 2.01 | 2.86 | 1.63 | 1.62 | 0.979 |
| ACTATTAGTTGACTTAGGGCAATCGATACGACGC | 0.586 | 0.781 | 0.924 | 0.592 | 0.921 | 1.31 | 0.18 | 0.462 | 0.448 |
| AATACAGGGTCATCGTAAGCCAGAGTACGCACAG | 3.27 | 5.55 | 4.8 | 3.07 | 6.56 | 3.68 | 1.39 | 4.87 | 3.12 |
| ACTAGTTGGTCAGCTGAGGTCACTCACAATTCGG | 4.24 | 3.48 | 3.38 | 1.11 | 3.13 | 4.98 | 4.9 | 3.95 | 2.68 |
| TCTTGTAGATCAGCAGGAGGTTAAGAAAGATCGA | 0.33 | 0.611 | 0.176 | 0.327 | 0.81 | 0.885 | -0.878 | 0.561 | -0.496 |
| CGTACTGGGCCAAAGGTCATTGATTCCAATGCTC | 4.66 | 5.89 | 4.65 | 1.3 | 6.26 | 3.6 | 0.976 | 5.07 | 2.28 |
| CCGACTGGGGCAGAAAGATTACCATACCATCCGG | -0.533 | -0.183 | 0.217 | -0.916 | 0.0291 | -0.794 | -0.569 | -0.535 | -0.722 |
| GCTTATAGATCAAGGTTAAGAAAGACTAAGCTAA | 0.33 | 0.377 | 0.552 | 0.345 | 0.835 | 1.32 | 0.0443 | 0.244 | -0.265 |
| ATATGTAGGGTAGCTGGGGTCATTCAGACTAGGC | 3.6 | 3.62 | 2.23 | 1.78 | 5.16 | 4.74 | 3.57 | 5.75 | 4.92 |
| CCAGACAAGTGAAAGGTAACTCAGTCTGGTACGC | 0.344 | 0.201 | 0.303 | 0.272 | 0.604 | 0.291 | -0.287 | 0.274 | 0.0715 |
| GCTCGCAGGCCATTTGGGTCACTCAATGACGGGC | 1.93 | 1.23 | 1.41 | 0.0952 | 0.671 | 1.93 | 0.651 | 0.783 | 0.416 |
| CGGAGTAGGTTATGGGGCATTCAGGCAACGGTGA | 1.26 | 0.544 | 0.721 | -0.446 | 0.668 | 0.705 | 0.801 | 0.00597 | 0.416 |
| CCTCGGAGGAAAACAGGAGGTCAGAGCTGCCAGA | 2.81 | 1.32 | 1.3 | -0.428 | 1.63 | 2.06 | 0.595 | 1.28 | 0.405 |
| CTTATTAGTTGACCATAAGGGCAACCGAAGCTCG | 2.23 | 1.24 | 1.13 | 0.578 | 0.722 | 2.04 | 1.36 | 0.523 | 0.553 |
| CCTAATGGGCCATCAGGTCATTGATATCAACGTT | 2.76 | 2.27 | 2.23 | 0.496 | 1.39 | 3.38 | 2.92 | 2.04 | 1.57 |

| Sequence | PBM binding z-score [1] | PBM binding z-score [2] | PBM binding z-score [3] | PBM binding z-score [4] | PBM binding z-score [5] | PBM binding z-score [6] | PBM binding z-score [7] | PBM binding z-score [8] | PBM binding z-score [9] |
| --- | --- | --- | --- | --- | --- | --- | --- | --- | --- |
| CTCGAAAGGTCGTGCTCATGTGAGTATACCAAAC | 2.68 | 4.43 | 3.69 | 2.15 | 5.19 | 2.45 | 0.174 | 3.36 | 0.995 |
| ATCTCTTGGTAAGACTCAGTTCAGTGAAGAACGC | 0.908 | 0.084 | 0.186 | 0.852 | -0.0369 | 0.736 | 1.13 | 0.946 | 1.76 |
| CGTCCAAGGACAAGGTCAGTGAAAGAGACTCGAA | 3.32 | 3.17 | 3.98 | 1.46 | 2.22 | 3.63 | 2.39 | 1.54 | 0.725 |
| GCTGCTAGGTCAACTGATGGACAGCTAAAGCTCG | 3.12 | 4.45 | 5.36 | 1.28 | 2.94 | 2.72 | 0.89 | 1.27 | -0.122 |
| GCTAGTAGATCAAGGTTAAGAAAGACTAAGCTAA | 0.204 | 0.392 | 0.168 | -0.105 | 0.832 | 1.01 | -0.473 | -0.00199 | -0.442 |
| ATCTCTGGGTAAAGATAGTTCAGTGAATGCAAAT | 1.1 | 0.61 | 0.989 | -0.0472 | 0.123 | 0.544 | -0.18 | 0.896 | 0.45 |
| AGAACCAGGGCAATGAGTTGATAGCACGGGTGGC | 0.48 | 0.321 | 0.673 | 0.0529 | 0.352 | 0.225 | -0.251 | 3.6 | 0.986 |
| TCTGCTAGGTCAGTTGGTCAGCTAACGAGCTGCC | 2.55 | 2.58 | 3.5 | 0.411 | 1.02 | 1.36 | -0.176 | 0.166 | -0.401 |
| ACTAGCAGGCCAACGGTCACTCAAGATTAGTCCG | 1.57 | 0.906 | 1.57 | -0.139 | 0.345 | -0.135 | -0.434 | -0.505 | -0.593 |
| CCGACTGGGGCAGAAAGGTTACCAAACCATCCGG | 2.23 | 1.52 | 1.35 | -0.609 | 1.66 | 0.905 | -0.598 | 0.877 | -0.377 |
| GCAGCTAGGTCAGGTTGGTCAGCTAACGGGTACG | 2.83 | 2.31 | 3.77 | 0.319 | 1.04 | 1.57 | 0.4 | 0.358 | 0.351 |
| TCTTGTAGATCAGCAGGTTAAGATAGCTGGCCAA | -0.0544 | -0.0434 | -0.135 | 0.631 | 0.48 | 0.172 | -0.238 | 0.44 | -0.295 |
| CCTAGCAGGCAAATCTGGGTCACTCAAGGCTTGA | 1.85 | 1 | 0.802 | 0.0934 | 0.625 | 2.89 | 0.513 | 0.335 | -0.357 |
| CTCGAAAGGTCGGTTGAGGTGTGTATACGGATAA | 1.73 | 2.34 | 2.27 | 0.858 | 1.74 | 3.69 | -0.0744 | 1.03 | 0.415 |
| CCTGCTAGGTCAATTGTCAGCTAAAGCAGCTCGC | 2.38 | 3.24 | 3.98 | 1.77 | 1.41 | 2.02 | 0.418 | 0.479 | -0.128 |
| AGTCAAAGTTCAGGACGAGGGAACGTAAAGCACG | 2.88 | 4.2 | 4.74 | 3.07 | 2.87 | 2.44 | 0.19 | 2.05 | 1.74 |
| TGAATGAGGTTATAACATCAGGGAACGTTGCAAA | -0.0288 | 1.33 | 0.791 | 0.901 | 2.09 | 1.78 | -0.00143 | 1.11 | 0.537 |
| AATACAGGGTCATCGTAGGCCTGAGTACGCACAG | 3.36 | 5.59 | 4.89 | 3.34 | 6.77 | 4.2 | 1.25 | 4.97 | 3.73 |

From the supplement of paper PMC6555819
